Laboratory results published in publication PMC4552634, “A New Set of Chemical Starting Points with Plasmodium falciparum Transmission-Blocking Potential for Antimalarial Drug Discovery” (PLoS ONE, 2015).
Among all 13,000 compounds or so, about 3,200 (25%) showed an effect of 50% or more. This is one part of the list.

tested on: P. falciparum stage V gametocytes; design: BacTiter-Glo ATP luminescence viability of purified stage V gametocytes in 384-well plates, per cent inhibition versus DMSO; settings: 48 h, 5 µM; inhibitor

Row | SMILES | % Inhibition [%]
1 | CN(C)c1cc(C(=O)N[C@@H](Cc2ccccc2)[C@H](O)CNC2CCCCC2)cc2[nH]ccc12 [TCMDC-136317] | -94.17
2 | O=C(Nc1cc(C(F)(F)F)ccc1N1CCOCC1)C(Cl)(Cl)Cl [TCMDC-123707] | 15.78
3 | C=CCOC(=O)N1CCC(CNCc2ccc(-c3ccc(-c4nc5ccccc5[nH]4)s3)cc2)C1.O=C(O)C(F)(F)F (stereo not drawn) [TCMDC-133037] | -14.35
4 | Cc1cc(Nc2ncc(C#N)c(Nc3ccccc3C(N)=O)n2)ccc1N1CCN(C)CC1 [TCMDC-134115] | 104.7
5 | C/C=C1\CN2CC[C@H]1C[C@@H]2[C@@H](O)c1ccnc2ccc(O)cc12 [TCMDC-138273] | 7.487
6 | CO/C(=C\C=C\c1cc2cc(Cl)c(Cl)cc2[nH]1)C(=O)NCCCN(C)CCN(C)c1ccccc1 [TCMDC-139497] | -12.25
7 | CN1CCCC(OC(=O)c2ccccc2)C1 (stereo not shown) [TCMDC-125511] | 3.276
8 | COc1cc(NCCCNC(=O)c2cc3c(Cl)cc(Cl)cc3[nH]2)nc2ccccc12 [TCMDC-140360] | 30.45
9 | Cc1noc(C)c1-c1cccc(CNCc2cccc(-c3ccc(-c4nc5cc(C(F)(F)F)ccc5[nH]4)s3)c2)c1.O=C(O)C(F)(F)F [TCMDC-133055] | 0.7472
10 | FC(F)(F)c1cnc(Sc2nnc(-c3ccncc3)o2)c(Cl)c1 [TCMDC-123767] | 83.92
11 | Cc1ccc(N2C(=O)C3C(C2=O)C2(c4ccccc4)C(=O)C3(c3ccccc3)C(c3ccccc3)=C2c2ccccc2)c(C)c1 (stereo not drawn) [TCMDC-124184] | 31.21
12 | COc1ccc(CNCc2ccc(F)cc2)cc1-c1ccc(S(=O)(=O)NCCN2CCCC2)s1 [TCMDC-132297] | 108.7
13 | Cc1cc(N[C@@H](CC(C)C)C(=O)NC2CCCC2)nc(NCC2CCCCC2)n1 [TCMDC-134936] | -32.07
14 | Cn1ccnc1CNC(=O)c1ccc(-c2ccc(-c3nc4cc(C(F)(F)F)ccc4[nH]3)s2)cc1 [TCMDC-132353] | 3.481
15 | C=CCOC(=O)N1CCC(CNCc2cccc(-c3cccc(-c4nc5cccc(C)c5[nH]4)c3)c2)C1.O=C(O)C(F)(F)F (stereo not shown) [TCMDC-133038] | -20.08
16 | CCCc1cc(O)c2c3c(c(=O)oc2c1)CN(C)CC3 [TCMDC-124226] | -5.24
17 | CC(C)(C)c1ccccc1OCCCON1C(N)=NC(N)=NC1(C)C [TCMDC-131751] | 48.16
18 | COC(=O)Nc1ccc(-c2ccc(C(=O)NC3CCN(C[C@H](O)c4ccnc5ccc(OC)cc45)CC3)cc2)c(C)c1 [TCMDC-141170] | -22.09
19 | COC(=O)c1cccc(CNCc2ccc(-c3ccc(-c4nc5cccc(C)c5[nH]4)s3)cc2)c1.O=C(O)C(F)(F)F [TCMDC-132950] | 57.35
20 | Cc1cccc2[nH]c(-c3cccc(-c4ccc(NC(=O)C(C)(C)c5ccccn5)cc4)c3)nc12 [TCMDC-137053] | 15.43
21 | CC1CCN(c2nc(C(=O)Nc3ccc(F)cc3C(F)(F)F)c(C(C)C)s2)CC1 [TCMDC-134661] | -14.15
22 | Cc1ccc(C)c(NC(=O)NCCNc2ccnc(Nc3ccc(F)cc3)n2)c1 [TCMDC-133638] | 7.929
23 | Cc1ccc(Nc2nc(C)cc(NC3CC3)n2)cc1 [TCMDC-133469] | 5.355
24 | COc1cccc(CNc2ncc(-c3ccsc3)c(-c3nccs3)n2)c1 [TCMDC-125375] | 51.63

Row | SMILES | % Inhibition [%]
25 | CCc1c(CCNCCCCCCNCCc2ccc(OC)c(OC)c2CC)ccc(OC)c1OC [TCMDC-132047] | 111.8
26 | N=C(N)c1ccc(Nc2nccc(Nc3nc(-c4ccccc4)cs3)n2)cc1 [TCMDC-136090] | -20.73
27 | CN(C)CCN(C)Cc1ccc(-c2ccc(NC(=O)c3ccc(Cl)cc3)cc2)cc1 [TCMDC-132587] | -35.6
28 | CCOc1cc(C)ccc1C1CCN(CCCCNC(=O)c2ccc(NC(=O)c3cc(Cl)cc(Cl)c3)cc2)CC1 [TCMDC-138620] | 9.848
29 | NC(N)=NC(=O)Nc1ccc([N+](=O)[O-])c(Cl)c1 [TCMDC-137468] | -7.379
30 | CCN(CC)CCN(CCN(CC)CC)c1ccc2c(c1)Sc1c(Cl)ccc(Cl)c1S2 [TCMDC-137934] | 63.92
31 | CC(C)(CN)c1nc(-c2ccc(Cl)c(O)c2)c(-c2ccncc2)[nH]1 [TCMDC-140369] | -60.83
32 | N=C(N)c1ccc(NC(=O)Cc2nc3ccc(C(=N)N)cc3[nH]2)cc1 [TCMDC-131867] | 10.64
33 | COc1ccc(C(=O)O)cc1OCc1ccccc1 [TCMDC-125534] | 4.056
34 | COc1ccc2c(CCNc3nc(SC)ncc3C(=O)NCCc3ccc(F)cc3)c[nH]c2c1 [TCMDC-136796] | 55
35 | Cc1c(F)cc(C(=O)NC2CC2)cc1-c1ccc2c(cnn2S(=O)(=O)c2ccc(Cl)s2)c1 [TCMDC-135232] | 32.9
36 | COc1cccc(-c2cccc(-c3ccc(NC(=O)c4ccc([N+](=O)[O-])o4)cc3)n2)c1 [TCMDC-124806] | 99.55
37 | Brc1ccccc1CNc1ccnc(NCCn2ccnc2)n1 [TCMDC-134666] | 85.3
38 | CCOc1cc(C)ccc1N(C1CCN(CCCCNC(=O)c2ccc(-c3ccc(C(F)(F)F)cc3)cc2)CC1)S(=O)(=O)c1ccccc1 [TCMDC-138637] | 32.99
39 | Cc1cc(-c2ccc3c(c2)CC[C@@H](N[C@@H](C)c2ccccc2)C3)cnc1N [TCMDC-138130] | 26.54
40 | O=C(Nc1ccc(N2CCN(Cc3cccc(F)c3)CC2)cc1)c1cccs1 [TCMDC-134999] | -0.3438
41 | CC(C)(CN)c1cc(-c2ccc(Cl)c(O)c2)c(-c2ccncc2)o1 [TCMDC-141334] | -68.46
42 | CC(C)Oc1ccc2c(c1)OC(c1ccccc1)(C(F)(F)F)NC2=O (stereo not shown) [TCMDC-123633] | 28.56
43 | Clc1ccc(OCc2ccccc2)c(-c2nc(-c3nc4ccc(Cl)cc4[nH]3)cs2)c1 [TCMDC-136728] | -8.781
44 | COc1ccc(-c2cccc(CNC3CCN(CC4Cn5c(=O)ccc6ccc(F)c4c65)CC3)c2)cc1 (stereo not drawn) [TCMDC-134414] | -11.45
45 | CN1CCC(NCc2cccc(-c3cnc(NCc4ccccc4)nc3)c2)CC1 [TCMDC-134119] | 58.9
46 | CN(C)CCCNCc1cn(S(=O)(=O)c2ccccc2Cl)c2ccccc12 [TCMDC-136302] | 105.4
47 | Cc1[nH]c2ccccc2c1C1=CCN(CC2CC2C(=O)c2ccccc2)CC1 (stereo not drawn) [TCMDC-136870] | 56.06
48 | Cc1cc(OCCN2CCCCC2)ccc1NC(=O)c1cccc2c(=O)n(Cc3ccc(Cl)cc3)cnc12 [TCMDC-136727] | 103.4

Row | SMILES | % Inhibition [%]
49 | COc1ccc(C(=O)N2CCC3(CC2)C(=O)N(CC(=O)NC2CCCCC2)CN3c2ccccc2)c(OC)c1 [TCMDC-125169] | -35.99
50 | CN=C(N)c1ccc(NC(=O)c2ccc(C(=O)Nc3ccc(C(N)=NC)cc3)cc2)cc1 [TCMDC-137214] | -8.132
51 | CN(C)CCN(C)Cc1ccc(-c2ccc3c(Nc4ccc(F)cc4Cl)ccnc3c2)o1 [TCMDC-138447] | 57.57
52 | COc1ccc(C(=O)CCC(=O)N(Cc2ccc(-c3ccc(CNCCc4ccccc4)cn3)cc2)C(C)CN(C)C)cc1F (stereo not shown) [TCMDC-141554] | 109.3
53 | CCCC1(NC[C@@H](O)[C@H](Cc2ccccc2)NC(=O)c2cc(NCC)cc(N3CCCCS3(=O)=O)c2)CCCCC1 [TCMDC-135262] | 28.65
54 | Cc1cc(-c2cccc(CNCCc3ccc(Cl)cc3)c2)cnc1N [TCMDC-138091] | 14.17
55 | CCc1cc2c3c(N)nc(N)nc3ccc2n1C(CC)CC [TCMDC-137309] | 2.246
56 | O=C(C=Cc1ccc(F)cc1)N1CCN(S(=O)(=O)c2ccc(Cl)cc2)CC1 [TCMDC-125028] | 63.42
57 | CCOc1ccc(C=CC(=O)Nc2ccc3nc(N4CCOCC4)cc(C)c3c2)cc1OC [TCMDC-124420] | -58.06
58 | CN(C)CCOc1ccc(/C(=C(/CCCn2ccnc2)c2ccccc2)c2ccc(O)cc2)cc1 [TCMDC-138900] | -20.55
59 | COc1cc(/C=N/Nc2nc(Nc3ccccc3)nc(Nc3ccccc3)n2)ccc1OCc1ccccc1[N+](=O)[O-] [TCMDC-125793] | 59.87
60 | FC(F)(F)c1ccc2[nH]c(-c3ccc(-c4ccc(CNCC5CCCO5)cc4)s3)nc2c1.O=C(O)C(F)(F)F (stereo not shown) [TCMDC-133092] | -19.94
61 | COc1ccccc1-n1ccnc1SCC(=O)Nc1cccc(C(F)(F)F)c1 [TCMDC-123546] | 51.1
62 | CCCCCCNC(=O)C1Cc2c([nH]c3cc(Cl)ccc23)C2(CCN(Cc3ccccc3)CC2)N1 (stereo not drawn) [TCMDC-141296] | 89.1
63 | c1ccc2c(CNc3nc(NCC4CCCCC4)nc4nc[nH]c34)cccc2c1 [TCMDC-131860] | -36.72
64 | O=C(Nc1cccc(C(F)(F)F)c1)c1cccc(S(=O)(=O)NCC2CCCN2CC2CCCCC2)c1 (stereo not shown) [TCMDC-133687] | -58.72
65 | Cc1ccc(Cc2c(N)nc3nc(N)nc(N)c3c2C)cc1 [TCMDC-138063] | 9.056
66 | CN(C)c1cccc(NC(=O)N[C@H]2N=C(c3ccccc3)c3ccccc3N(CC(=O)N3CCCC3)C2=O)c1 [TCMDC-131987] | 37.26
67 | O=C(NCCCN1CCCCC1)c1cccc(Nc2nccc(Nc3ccc(Oc4ccccc4)cc3)n2)c1 [TCMDC-138605] | -29.44
68 | Cn1nccc1C(=O)NCCNCc1cccc(-c2cccc(-c3nc4cc(F)ccc4[nH]3)c2)c1.O=C(O)C(F)(F)F [TCMDC-133020] | -34.05
69 | CCNc1cc(C(=O)N[C@@H](Cc2ccccc2)[C@H](O)CNC2CCC(F)(F)CC2)c(F)c(N2CCCCS2(=O)=O)c1 [TCMDC-135448] | 35.59
70 | Cc1cc(O)c(CN(C)Cc2ccc3c(c2)OCCO3)cc1C(C)C [TCMDC-124884] | 16.52
